# Data: the supplement of paper PMC10037445
# The full ranking holds about 2,900 compounds; the median of “NF-kB SEAP reporter activity, fold change vs agonist alone” is about 0.99, and the highest 2% start at about 2.6. Shown is part of a subset that was picked to be rich in the highest values.
# Tests used:
# RAW-Dual [1] = test: NF-kB SEAP reporter activity, fold change vs agonist alone; cytotoxicity flag (confluency mask): not cytotoxic; higher = enhanced NF-kB activity
# Procedure, shortened: (§1)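 Supernatant from RAW-Dual macrophages was read after 20 hours for IRF by QuantiLuc luminescence and for NF-κB by QuantiBlue absorbance at 620 nm. The cells (50,000 cells/well in DMEM, 384-well plates, 37 °C, 5% CO2) had received 50 nL of library stock by pin tool and, 1 h later, a PRR agonist. Reporter activity is expressed relative to agonist-alone wells as fold change, and wells were flagged cytotoxic if IncuCyte confluency was under 70% of agonist controls in both mask sets.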
# RAW-Dual [2] = test: NF-kB SEAP reporter activity, fold change vs agonist alone; higher = enhanced NF-kB activity; settings: library stock concentration (final ~1000-fold dilution): 10 mM
# Procedure, shortened: as §1
# RAW-Dual [3] = test: NF-kB SEAP reporter activity, fold change vs agonist alone; cytotoxicity flag (confluency mask): cytotoxic (confluency <70% of control); higher = enhanced NF-kB activity
# Procedure, shortened: as §1
# [4] = agonist: ODN 1826 (TLR9) 0.5 ug/mL
# [5] = agonist: Pam2CSK4 (TLR2/6) 0.1 ug/mL
# [6] = agonist: Pam3CSK4 (TLR2/1) 0.1 ug/mL
# [7] = cytotoxicity flag (confluency mask): not cytotoxic, agonist: Imiquimod (TLR7) […]
# [8] = cytotoxicity flag (confluency mask): not cytotoxic, agonist: MPLA (TLR4) […]
compound,measurement,setting,value
Oc1c(F)cc(-c2cnccc2-c2ccc(N3CCOCC3)cc2)cc1F (library stock concentration (final ~1000-fold dilution): 10 mM),NF-kB SEAP reporter activity,RAW-Dual [1]; agonist: LPS (TLR4) 0.1 ug/mL,1.12
same,NF-kB SEAP reporter activity,RAW-Dual [1]; [4],0.913
same,NF-kB SEAP reporter activity,RAW-Dual [1]; [5],0.947
same,NF-kB SEAP reporter activity,RAW-Dual [1]; [6],0.73
CCN(CC)CC#CCOC(=O)C(O)(c1ccccc1)C1CCCCC1.Cl (stereo unspecified) (library stock concentration (final ~1000-fold dilution): 10 mM),NF-kB SEAP reporter activity,RAW-Dual [1]; agonist: LPS (TLR4) 0.1 ug/mL,2.01
same,NF-kB SEAP reporter activity,RAW-Dual [1]; [4],0.958
same,NF-kB SEAP reporter activity,RAW-Dual [1]; [5],0.963
same,NF-kB SEAP reporter activity,RAW-Dual [1]; [6],1.3
O=C(Nc1cc(C(F)(F)F)ccc1N1CCN(Cc2ccccn2)CC1)c1ccc(-c2ccncc2)o1 (library stock concentration (final ~1000-fold dilution): 10 mM),NF-kB SEAP reporter activity,RAW-Dual [1]; agonist: LPS (TLR4) 0.1 ug/mL,1.25
same,NF-kB SEAP reporter activity,RAW-Dual [1]; [4],0.731
same,NF-kB SEAP reporter activity,RAW-Dual [1]; [5],0.657
same,NF-kB SEAP reporter activity,RAW-Dual [1]; [6],0.818
CC(C)CCN1c2nc(Nc3cc(F)c(O)c(F)c3)ncc2N(C)C(=O)C1C (stereo unspecified),NF-kB SEAP reporter activity,RAW-Dual [2]; [7],2.84
same,NF-kB SEAP reporter activity,RAW-Dual [2]; [8],2.55
COc1cc(-c2cc(-c3ccc(Cl)cc3)nc(=O)[nH]2)ccc1O (library stock concentration (final ~1000-fold dilution): 10 mM),NF-kB SEAP reporter activity,RAW-Dual [1]; agonist: LPS (TLR4) 0.1 ug/mL,1.6
same,NF-kB SEAP reporter activity,RAW-Dual [1]; [4],0.991
same,NF-kB SEAP reporter activity,RAW-Dual [1]; [5],1.22
same,NF-kB SEAP reporter activity,RAW-Dual [1]; [6],1.39
O=C(Nc1cc(C(F)(F)F)ccc1N1CCN(Cc2ccccn2)CC1)c1ccc(-c2ccncc2)o1,NF-kB SEAP reporter activity,RAW-Dual [2]; [7],0.609
same,NF-kB SEAP reporter activity,RAW-Dual [2]; [8],1.03
COc1cc(-c2cc(-c3ccc(Cl)cc3)nc(=O)[nH]2)ccc1O,NF-kB SEAP reporter activity,RAW-Dual [2]; [7],1.09
same,NF-kB SEAP reporter activity,RAW-Dual [2]; [8],1.15
Oc1c(F)cc(-c2cnccc2-c2ccc(N3CCOCC3)cc2)cc1F,NF-kB SEAP reporter activity,RAW-Dual [2]; [7],1.08
same,NF-kB SEAP reporter activity,RAW-Dual [2]; [8],0.911
CC(C)CCN1c2nc(Nc3cc(F)c(O)c(F)c3)ncc2N(C)C(=O)C1C (stereo unspecified) (library stock concentration (final ~1000-fold dilution): 10 mM),NF-kB SEAP reporter activity,RAW-Dual [1]; agonist: LPS (TLR4) 0.1 ug/mL,4.3
same,NF-kB SEAP reporter activity,RAW-Dual [1]; [4],2.63
same,NF-kB SEAP reporter activity,RAW-Dual [1]; [5],1.02
same,NF-kB SEAP reporter activity,RAW-Dual [1]; [6],2.05
CCN(CC)CC#CCOC(=O)C(O)(c1ccccc1)C1CCCCC1.Cl (stereo unspecified),NF-kB SEAP reporter activity,RAW-Dual [2]; [7],1.75
same,NF-kB SEAP reporter activity,RAW-Dual [2]; [8],1.46
O=C(O)CCCN1CCC(OC(c2ccc(Cl)cc2)c2ccccn2)CC1 (stereo unspecified) (library stock concentration (final ~1000-fold dilution): 10 mM),NF-kB SEAP reporter activity,RAW-Dual [1]; agonist: LPS (TLR4) 0.1 ug/mL,0.969
same,NF-kB SEAP reporter activity,RAW-Dual [1]; [4],0.924
same,NF-kB SEAP reporter activity,RAW-Dual [1]; [5],1.07
same,NF-kB SEAP reporter activity,RAW-Dual [1]; [6],0.895
O=C(O)CCCN1CCC(OC(c2ccc(Cl)cc2)c2ccccn2)CC1 (stereo unspecified),NF-kB SEAP reporter activity,RAW-Dual [2]; [7],0.895
same,NF-kB SEAP reporter activity,RAW-Dual [2]; [8],1.07
COc1cc2nccc(Oc3ccc(NC(=O)C4(C(=O)Nc5ccc(F)cc5)CC4)cc3)c2cc1OC (library stock concentration (final ~1000-fold dilution): 10 mM),NF-kB SEAP reporter activity,RAW-Dual [1]; agonist: LPS (TLR4) 0.1 ug/mL,0.511
same,NF-kB SEAP reporter activity,RAW-Dual [1]; [4],0.42
same,NF-kB SEAP reporter activity,RAW-Dual [1]; [5],0.302
same,NF-kB SEAP reporter activity,RAW-Dual [1]; [6],0.275
CN1CCN(C2CCN(C(=O)Nc3cc(Oc4ccc(NC(=O)C5(C(=O)Nc6ccc(F)cc6)CC5)c(F)c4)ccn3)CC2)CC1,NF-kB SEAP reporter activity,"RAW-Dual [2]; cytotoxicity flag (confluency mask): cytotoxic (confluency <70% of control), agonist: Imiquimod (TLR7) […]",2.76
same,NF-kB SEAP reporter activity,"RAW-Dual [2]; cytotoxicity flag (confluency mask): cytotoxic (confluency <70% of control), agonist: MPLA (TLR4) […]",2.32
COc1cc2c(Oc3ccc(NC(=O)C4(C(=O)Nc5ccc(F)cc5)CC4)cc3F)ccnc2cc1OCCCN1CCOCC1 (library stock concentration (final ~1000-fold dilution): 10 mM),NF-kB SEAP reporter activity,RAW-Dual [1]; agonist: LPS (TLR4) 0.1 ug/mL,0.266
same,NF-kB SEAP reporter activity,RAW-Dual [1]; [4],0.184
same,NF-kB SEAP reporter activity,RAW-Dual [1]; [5],0.0818
same,NF-kB SEAP reporter activity,RAW-Dual [1]; [6],0.137
COc1cc2c(Oc3ccc(NC(=O)C4(C(=O)Nc5ccc(F)cc5)CC4)cc3F)ccnc2cc1OCCCN1CCOCC1,NF-kB SEAP reporter activity,RAW-Dual [2]; [7],0.252
same,NF-kB SEAP reporter activity,RAW-Dual [2]; [8],0.252
CN1CCN(C2CCN(C(=O)Nc3cc(Oc4ccc(NC(=O)C5(C(=O)Nc6ccc(F)cc6)CC5)c(F)c4)ccn3)CC2)CC1 (library stock concentration (final ~1000-fold dilution): 10 mM),NF-kB SEAP reporter activity,RAW-Dual [3]; agonist: LPS (TLR4) 0.1 ug/mL,1.43
same,NF-kB SEAP reporter activity,RAW-Dual [3]; [4],0.896
same,NF-kB SEAP reporter activity,RAW-Dual [3]; [5],0.607
same,NF-kB SEAP reporter activity,RAW-Dual [3]; [6],0.664
COc1cc2nccc(Oc3ccc(NC(=O)C4(C(=O)Nc5ccc(F)cc5)CC4)cc3)c2cc1OC,NF-kB SEAP reporter activity,RAW-Dual [2]; [7],0.555
same,NF-kB SEAP reporter activity,RAW-Dual [2]; [8],0.59
CC(Nc1nc(NC(C)C(F)(F)F)nc(-c2cccc(Cl)n2)n1)C(F)(F)F (stereo unspecified) (library stock concentration (final ~1000-fold dilution): 10 mM),NF-kB SEAP reporter activity,RAW-Dual [1]; agonist: LPS (TLR4) 0.1 ug/mL,1.26
same,NF-kB SEAP reporter activity,RAW-Dual [1]; [4],1.18
same,NF-kB SEAP reporter activity,RAW-Dual [1]; [5],0.998
same,NF-kB SEAP reporter activity,RAW-Dual [1]; [6],1.09
CC(Nc1nc(NC(C)C(F)(F)F)nc(-c2cccc(Cl)n2)n1)C(F)(F)F (stereo unspecified),NF-kB SEAP reporter activity,RAW-Dual [2]; [7],1.04
same,NF-kB SEAP reporter activity,RAW-Dual [2]; [8],1.11
CC1CNc2c(cccc2S(=O)(=O)NC(CCCNC(=N)N)C(=O)N2CCC(C)CC2C(=O)O)C1.O (stereo unspecified) (library stock concentration (final ~1000-fold dilution): 10 mM),NF-kB SEAP reporter activity,RAW-Dual [1]; agonist: LPS (TLR4) 0.1 ug/mL,0.94
same,NF-kB SEAP reporter activity,RAW-Dual [1]; [4],1.05
same,NF-kB SEAP reporter activity,RAW-Dual [1]; [5],0.969
same,NF-kB SEAP reporter activity,RAW-Dual [1]; [6],0.87
CC1CNc2c(cccc2S(=O)(=O)NC(CCCNC(=N)N)C(=O)N2CCC(C)CC2C(=O)O)C1.O (stereo unspecified),NF-kB SEAP reporter activity,RAW-Dual [2]; [8],0.981
O=C(OC1OC2COC(=O)c3cc(O)c(O)c(O)c3-c3c(cc(O)c(O)c3O)C(=O)OC(C2O)C1O)c1cc(O)c(O)c(O)c1 (stereo unspecified),NF-kB SEAP reporter activity,RAW-Dual [2]; [7],0.783
same,NF-kB SEAP reporter activity,RAW-Dual [2]; [8],1.08
O=C(OC1OC2COC(=O)c3cc(O)c(O)c(O)c3-c3c(cc(O)c(O)c3O)C(=O)OC(C2O)C1O)c1cc(O)c(O)c(O)c1 (stereo unspecified) (library stock concentration (final ~1000-fold dilution): 10 mM),NF-kB SEAP reporter activity,RAW-Dual [1]; agonist: LPS (TLR4) 0.1 ug/mL,1.34
same,NF-kB SEAP reporter activity,RAW-Dual [1]; [4],0.874
same,NF-kB SEAP reporter activity,RAW-Dual [1]; [5],0.809
same,NF-kB SEAP reporter activity,RAW-Dual [1]; [6],0.393
